Measured values: PubChem BioAssay (EPA / NIEHS)
Activity calls are given as the source filed them. Rule for the calls: active = hit-call score of the fitted dose curve at least 0.9, where 1 is the maximum; inactive = score below 0.9.

Key:
Settings in all cases: mRNA level, 48 h; actives raise or lower the signal
[1] = read-out: Broad substrate specificity ATP-binding cassette transporter ABCG2 (Homo sapiens) (UniProt Q9UNQ0); test: LTEA_HepaRG_ABCG2: Life Technologies and Expression Analysis (LTEA) Assay for ABC Transporter (ABCG2) using HepaRG (AID 2283465)
In short: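 Gene expression of ABCG2 in HepaRG liver cells is quantified by qRT-PCR following 48 h exposure across an eight-point series topping at 100 uM. Values come from bidirectional fitting relative to DMSO vehicle.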

[2] = read-out: ATP-citrate lyase (ACLY), ACLY (gene 47); test: LTEA_HepaRG_ACLY: Life Technologies and Expression Analysis (LTEA) Assay for ATP-citrate lyase (ACLY) using HepaRG (AID 2283466)
In short: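 ACLY expression changes in human HepaRG liver cells are quantified by qRT-PCR after 48 h exposure to test chemicals (maximum 100 uM, half-log steps). Values are fitted in both directions relative to 0.5% DMSO vehicle.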

[3] = read-out: Peroxisomal acyl-coenzyme A oxidase 1 (ACOX1) gene, ACOX1 (gene 51); test: LTEA_HepaRG_ACOX1: Life Technologies and Expression Analysis (LTEA) Assay for Peroxisomal acyl-coenzyme A oxidase 1 (ACOX1) gene using HepaRG (AID 2283467)
In short: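 Human HepaRG hepatic cultures, 48 h treatment with test chemicals up to 100 uM. ACOX1 expression read by qRT-PCR relative to 0.5% DMSO vehicle.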

[4] = read-out: Alkaline Phosphatase, Placental (ALPP) gene, ALPP (gene 250); test: LTEA_HepaRG_ALPP: Life Technologies and Expression Analysis (LTEA) Assay for Alkaline Phosphatase, Placental (ALPP) gene using HepaRG (AID 2283468);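 for AC50: differentiated human HepaRG liver cells in serum-free induction medium; ALPP transcript by TaqMan qRT-PCR normalized to ACTB GAPDH and POLR2A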
In short: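 Expression of ALPP was quantified by qRT-PCR against three housekeeping genes in human HepaRG cultures treated for 48 h with an eight-point concentration series up to 100 uM. Activity in either direction was fitted relative to 0.5% DMSO.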

[5] = read-out: Bcl-2 (BAD) gene, BAD (gene 572); test: LTEA_HepaRG_BAD: Life Technologies and Expression Analysis (LTEA) Assay for Bcl-2 (BAD) gene using HepaRG (AID 2283469)
In short: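 Activity values reflect up- or down-regulation of BAD mRNA in human HepaRG hepatic cells treated 48 h in serum-free medium, with eight-point half-log dosing capped at 100 uM and 0.5% DMSO vehicle.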

[6] = read-out: Bcl-2 (BAX) gene, BAX (gene 581); test: LTEA_HepaRG_BAX: Life Technologies and Expression Analysis (LTEA) Assay for Bcl-2 (BAX) gene using HepaRG (AID 2283470)
In short: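 qRT-PCR read-out of BAX mRNA, normalized to three housekeeping genes, after 48 h chemical exposure of human HepaRG cells in serum-free induction medium; eight-point half-log series, top 100 uM, 0.5% DMSO vehicle; bidirectional fit versus DMSO.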

[7] = read-out: adenosine kinase (ADK) gene, ADK (gene 132); test: LTEA_HepaRG_ADK: Life Technologies and Expression Analysis (LTEA) Assay for adenosine kinase (ADK) gene using HepaRG (AID 2283471)
In short: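 HepaRG (human liver), 48 h chemical exposure, 8-pt half-log series, top 100 uM, 0.5% DMSO vehicle. Readout: ADK mRNA by qRT-PCR vs housekeeping genes; bidirectional curve fit relative to DMSO baseline.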

[8] = read-out: Alpha-fetoprotein (AFP) gene, AFP (gene 174); test: LTEA_HepaRG_AFP: Life Technologies and Expression Analysis (LTEA) Assay for Alpha-fetoprotein (AFP) gene using HepaRG (AID 2283472);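 for AC50: AFP transcript by TaqMan qRT-PCR normalized to ACTB GAPDH and POLR2A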
In short: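 qRT-PCR (Fluidigm TaqMan) readout of AFP transcript, normalized to three housekeeping genes, fitted bidirectionally against 0.5% DMSO baseline. HepaRG cells received chemicals for 48 h in serum-free induction medium, top concentration 100 uM, half-log steps.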

BCL2L11 (gene 10018) = test: LTEA_HepaRG_BCL2L11: Life Technologies and Expression Analysis (LTEA) Assay for Bcl-2 (BCL2L11) gene using HepaRG (AID 2283473)
In short: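 Cells were plated, cultured 48 h, switched to serum-free induction medium, then dosed in duplicate for 48 h at eight half-log concentrations up to 100 uM. Lysates underwent RNA isolation and TaqMan qRT-PCR; gain or loss versus DMSO was fitted.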

[9] = read-out: Apolipoprotein A-V (APOA5) gene, APOA5 (gene 116519); test: LTEA_HepaRG_APOA5: Life Technologies and Expression Analysis (LTEA) Assay for Apolipoprotein A-V (APOA5) gene using HepaRG (AID 2283474)
In short: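 Human liver HepaRG cells are treated 48 h with test chemicals (100 uM top, half-log dilutions, 0.5% DMSO). APOA5 mRNA induction or loss is measured by qRT-PCR relative to vehicle.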

[10] = read-out: Apoptosis regulator Bcl-2 (Homo sapiens) (UniProt P10415); test: LTEA_HepaRG_BCL2: Life Technologies and Expression Analysis (LTEA) Assay for Bcl-2 gene using HepaRG (AID 2283475);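 note: BCL2 transcript by TaqMan qRT-PCR normalised to ACTB GAPDH and POLR2A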
In short: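 qRT-PCR read-out (Fluidigm TaqMan) of BCL2 transcript, normalised to three housekeeping genes, after 48 h chemical exposure of HepaRG cells; 8-point half-log series, top 100 uM, 0.5% DMSO vehicle. Gain or loss of signal fitted relative to DMSO baseline.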

[11] = read-out: Bcl-2 (BID) gene, BID (gene 637); test: LTEA_HepaRG_BID: Life Technologies and Expression Analysis (LTEA) Assay for Bcl-2 (BID) gene using HepaRG (AID 2283476)
In short: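 HepaRG, 48 h exposure, 8-pt half-log series, top 100 uM, 0.5% DMSO vehicle, duplicates. Readout: BID mRNA by TaqMan qRT-PCR; housekeeping-normalized; bidirectional curve fit vs DMSO baseline.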

Caspase-3 (Homo sapiens) = Caspase-3 (Homo sapiens) (UniProt P42574); test: LTEA_HepaRG_CASP3: Life Technologies and Expression Analysis (LTEA) Assay for cysteine-aspartic acid protease (CASP3) using HepaRG (AID 2283477)
Chain of Caspase-3 (Homo sapiens) (P42574 whole entry, looked up): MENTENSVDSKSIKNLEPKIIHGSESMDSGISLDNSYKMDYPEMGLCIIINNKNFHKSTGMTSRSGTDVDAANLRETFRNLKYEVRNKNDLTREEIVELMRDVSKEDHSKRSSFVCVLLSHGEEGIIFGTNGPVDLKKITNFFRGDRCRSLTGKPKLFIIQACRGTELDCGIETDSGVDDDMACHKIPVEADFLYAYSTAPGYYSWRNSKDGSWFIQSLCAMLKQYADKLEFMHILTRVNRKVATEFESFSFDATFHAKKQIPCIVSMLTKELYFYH
In short: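 In HepaRG liver cells dosed for 48 h at up to 100 uM (eight-point, duplicate), CASP3 expression changes are scored by qRT-PCR. Activity is fitted in both directions with 0.5% DMSO as baseline.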

[12] = read-out: Cytochrome P450 (CYP24A1), CYP24A1 (gene 1591); test: LTEA_HepaRG_CYP24A1: Life Technologies and Expression Analysis (LTEA) Assay for Cytochrome P450 (CYP24A1) using HepaRG (AID 2283478)
In short: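 Human liver HepaRG cultures receive each chemical for 48 h across an eight-point half-log series topping at 100 uM in 0.5% DMSO. Induction or suppression of CYP24A1 mRNA is scored relative to vehicle after housekeeping-gene normalization.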

[13] = read-out: Cytochrome P450 (CYP1A2), CYP1A2 (gene 1544); test: LTEA_HepaRG_CYP1A2: Life Technologies and Expression Analysis (LTEA) Assay for Cytochrome P450 (CYP1A2) using HepaRG (AID 2283479);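 for AC50: TaqMan qRT-PCR transcript level normalized to ACTB GAPDH and POLR2A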
In short: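 Assesses CYP1A2 mRNA in human HepaRG liver cells after 48 h chemical exposure at up to 100 uM. Values come from qRT-PCR with bidirectional curve fitting relative to DMSO.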

[14] = read-out: cysteine-aspartic acid protease (CASP8), CASP8 (gene 841); test: LTEA_HepaRG_CASP8: Life Technologies and Expression Analysis (LTEA) Assay for cysteine-aspartic acid protease (CASP8) using HepaRG (AID 2283480)
In short: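 Concentration-response in duplicate up to 100 uM (half-log steps, 0.5% DMSO) on differentiated HepaRG cultures for 48 h. Expression change of CASP8 mRNA is determined by TaqMan qRT-PCR with housekeeping-gene normalization.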

[15] = read-out: Cytochrome P450 (CYP2B6), CYP2B6 (gene 1555); test: LTEA_HepaRG_CYP2B6: Life Technologies and Expression Analysis (LTEA) Assay for Cytochrome P450 (CYP2B6) using HepaRG (AID 2283481)
In short: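 Using 48 h treatment of HepaRG cells in serum-free induction medium, concentrations spanned half-log steps from 100 uM in 0.5% DMSO vehicle. CYP2B6 mRNA induction or loss is scored by qRT-PCR against DMSO.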

[16] = read-out: Cytochrome P450 2C19 (Homo sapiens) (UniProt P33261); test: LTEA_HepaRG_CYP2C19: Life Technologies and Expression Analysis (LTEA) Assay for CYP2C19 using HepaRG (AID 2283482)
In short: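 Human HepaRG liver cells received test chemicals for 48 h (highest 100 uM, half-log dilutions in 0.5% DMSO). CYP2C19 mRNA induction or loss is read by multiplexed qRT-PCR and fitted in both directions versus vehicle.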

CYP2C8 (gene 1558) = test: LTEA_HepaRG_CYP2C8: Life Technologies and Expression Analysis (LTEA) Assay for CYP2C8 using HepaRG (AID 2283483)
In short: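 This is a transcriptional endpoint in HepaRG cultures: 48 h exposure, highest concentration 100 uM. CYP2C8 mRNA is quantified by TaqMan qRT-PCR.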

CYP2C9 (gene 1559) = test: LTEA_HepaRG_CYP2C9: Life Technologies and Expression Analysis (LTEA) Assay for CYP2C9 using HepaRG (AID 2283484)
In short: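 Eight-point concentration-response (highest 100 uM, half-log dilutions) in HepaRG cells for 48 h; CYP2C9 expression by qRT-PCR normalized to ACTB, GAPDH, POLR2A. Bidirectional fit, DMSO baseline.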

Measured: AC50

Chain of Cytochrome P450 2C19 (Homo sapiens) (P33261 whole entry, looked up): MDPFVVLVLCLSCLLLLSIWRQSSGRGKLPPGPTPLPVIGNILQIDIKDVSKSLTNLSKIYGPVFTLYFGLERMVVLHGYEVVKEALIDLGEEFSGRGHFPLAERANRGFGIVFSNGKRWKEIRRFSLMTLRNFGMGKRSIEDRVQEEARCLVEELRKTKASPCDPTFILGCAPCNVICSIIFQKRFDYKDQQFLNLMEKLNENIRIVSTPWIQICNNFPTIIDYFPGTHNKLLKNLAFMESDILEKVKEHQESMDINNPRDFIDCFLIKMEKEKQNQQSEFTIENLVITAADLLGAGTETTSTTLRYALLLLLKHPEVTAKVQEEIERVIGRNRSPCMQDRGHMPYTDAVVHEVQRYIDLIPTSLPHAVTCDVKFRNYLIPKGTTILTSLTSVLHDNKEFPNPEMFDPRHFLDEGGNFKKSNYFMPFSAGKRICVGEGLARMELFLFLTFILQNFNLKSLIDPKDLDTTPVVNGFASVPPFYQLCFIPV
Chain of Broad substrate specificity ATP-binding cassette transporter ABCG2 (Homo sapiens) (Q9UNQ0 whole entry, looked up): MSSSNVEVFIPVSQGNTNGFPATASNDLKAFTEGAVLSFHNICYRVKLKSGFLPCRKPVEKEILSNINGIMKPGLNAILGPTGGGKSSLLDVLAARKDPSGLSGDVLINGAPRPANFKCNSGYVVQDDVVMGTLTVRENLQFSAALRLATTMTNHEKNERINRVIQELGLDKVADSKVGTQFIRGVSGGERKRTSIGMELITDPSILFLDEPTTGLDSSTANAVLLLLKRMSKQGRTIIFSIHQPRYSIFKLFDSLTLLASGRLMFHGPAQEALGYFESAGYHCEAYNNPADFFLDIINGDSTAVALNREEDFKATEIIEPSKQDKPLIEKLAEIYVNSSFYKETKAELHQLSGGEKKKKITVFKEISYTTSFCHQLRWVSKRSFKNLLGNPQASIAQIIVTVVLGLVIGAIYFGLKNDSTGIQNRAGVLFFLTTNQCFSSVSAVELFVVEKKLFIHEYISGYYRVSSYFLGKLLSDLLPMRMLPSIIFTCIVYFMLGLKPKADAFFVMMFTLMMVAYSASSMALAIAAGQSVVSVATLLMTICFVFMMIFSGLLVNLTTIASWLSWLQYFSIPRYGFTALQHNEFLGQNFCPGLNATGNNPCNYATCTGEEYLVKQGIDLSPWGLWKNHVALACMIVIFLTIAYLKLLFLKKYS
Chain of Apoptosis regulator Bcl-2 (Homo sapiens) (P10415 whole entry, looked up): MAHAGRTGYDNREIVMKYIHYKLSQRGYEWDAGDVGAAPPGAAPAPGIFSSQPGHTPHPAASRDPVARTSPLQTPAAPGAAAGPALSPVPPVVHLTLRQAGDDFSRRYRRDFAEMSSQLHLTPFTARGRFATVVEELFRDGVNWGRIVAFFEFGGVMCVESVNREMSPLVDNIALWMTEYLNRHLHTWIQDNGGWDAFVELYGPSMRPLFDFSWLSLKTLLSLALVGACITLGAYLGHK

c1ccc2cc3ccccc3cc2c1
active: [13] 18.7 µM | [15] 13.2 µM
inactive: all other assays above

COCc1nnc(-c2ccc[n+]([O-])c2)n1-c1c(Cl)c(Cl)cc2[nH]c(=O)c(=O)[nH]c12
active: [15] 14.6 µM
inactive: all other assays above

OCCOCCOCCO
inactive: all assays above

CC(=O)c1ccccc1
inactive: all assays above

CCOc1ccc2[nH]cc(C(=O)NCc3ccccc3)c(=O)c2n1
active: [8] 81.3 µM | [10] 0.662 µM | [13] 32 µM
inactive: all other assays above

OCc1ccccc1
inactive: all assays above

c1ccc2ncccc2c1
active: [15] 50 µM | CYP2C8 (gene 1558) 36.2 µM
not listed: CYP2C9 (gene 1559)
inactive: all other assays above

Cc1ncc([C@@H](CCCCCCc2ccc3c(n2)NCCC3)CC(=O)O)cn1
inactive: all assays above

CC1(C)C(=O)N(Cl)C(=O)N1Cl
active: [13] 50 µM
inactive: all other assays above

CC(C)c1nnc2ccc(-c3ocnc3-c3cc(F)ccc3F)cn12
active: [1] 0.384 µM | [4] 39.6 µM | [8] 50 µM | [9] 56.3 µM | [15] 0.619 µM | [16] 91.6 µM | CYP2C8 (gene 1558) 82.6 µM | CYP2C9 (gene 1559) 71.7 µM
inactive: all other assays above

COc1cc(C(C)C)c2c(c1)S(=O)(=O)N(COc1cc(=O)n3cccc(OCCN4CCCCC4)c3n1)C2=O
active: [1] 20.9 µM | [3] 19.8 µM | [4] 6.3 µM | [7] 22 µM | [8] 19.5 µM | [9] 22.6 µM | [10] 22.1 µM | [13] 20.2 µM | [15] 22.5 µM | [16] 19.3 µM | CYP2C8 (gene 1558) 19.9 µM | CYP2C9 (gene 1559) 23.6 µM
inactive: [2] | [5] | [6] | BCL2L11 (gene 10018) | [11] | Caspase-3 (Homo sapiens) | [12] | [14]

CCCCCCCC/C=C\CCCCCCCC(=O)OC[C@@H](O)[C@H]1OC[C@H](O)[C@H]1O
inactive: all assays above

CCCc1ccccc1
inactive: all assays above
